Measured values from PubChem BioAssay AID1347147 (National Center for Advancing Translational Sciences (NCATS), 2019).
Records with an inconclusive call do not appear. A call without a number means that no potency is given here. Calls of active or inactive are those of the source. The call rests on the fitted dose curve; in most records, active means well fitted inhibition curve with a large enough effect; inconclusive means small, poorly fitted or top-dose-only effect; inactive means no such curve, though single readings can be large or run the other way.

target: N-terminal Xaa-Pro-Lys N-methyltransferase 1 (Homo sapiens) (UniProt Q9BV86); assay: qHTS Assay for Inhibitors of N-terminal methyltransferase 1 (NTMT1): MTaseGlo Confirmatory Screen, Round 2; conditions: NTMT1 enzyme, MTase-Glo SAH luminescence; series mostly up to 57.4 µM
Summary of the method: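 Luminescent MTase-Glo readout of SAH formed in 30 min at RT by 125 nM NTMT1, 100 µM SAM and 1 µM SPKRIA substrate, after ~15 min compound preincubation. Percent inhibition versus no-enzyme and DMSO controls was Hill-fitted.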
Potency means the concentration at half of the fitted maximal effect.

Sequence of N-terminal Xaa-Pro-Lys N-methyltransferase 1 (Homo sapiens) (Q9BV86 whole entry, looked up): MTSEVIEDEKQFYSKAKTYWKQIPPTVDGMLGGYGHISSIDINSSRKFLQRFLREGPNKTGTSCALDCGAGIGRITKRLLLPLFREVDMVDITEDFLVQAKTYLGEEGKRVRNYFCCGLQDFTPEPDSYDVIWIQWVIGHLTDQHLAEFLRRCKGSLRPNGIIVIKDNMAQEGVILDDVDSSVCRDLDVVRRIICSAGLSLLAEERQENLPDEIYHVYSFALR

Compound | Potency
COc1ccc(C(=O)/C(Cc2cc(OC)c(OC)c(OC)c2)=C(\C(=O)O)c2ccc3c(c2)OCO3)cc1 | inactive
CC(Cc1ccc(O)c(O)c1)C(C)Cc1ccc(O)c(O)c1 (configuration not stated) | 35.5 µM (active)
CCn1nc(C(=O)O)c(=O)c2cc3c(cc21)OCO3 | inactive
CSc1ccc(C(=O)c2[nH]c(=O)[nH]c2C)cc1 | inactive
N#CC(C#N)=C(N)/C(C#N)=C/c1ccc(O)cc1 | inactive
Nc1ncnc2c1[nH]c(=S)n2C1OC(CO)C(O)C1O (configuration not stated) | inactive
C=CCN1CCc2c(cc(O)c(O)c2Br)[C@@H](c2ccccc2)C1 | inactive
CC(C)NC[C@@H](O)c1ccc(O)c(O)c1 | inactive
CC[n+]1c(/C=C/C=C2/N(C)c3ccccc3C2(C)C)sc2ccccc21 | 14.1 µM (active)
Nc1nc(F)nc2c1ncn2[C@@H]1O[C@H](CO)[C@@H](O)[C@@H]1O | inactive
CCOC(=O)c1cnc2c(cnn2CC)c1NN=C(C)C | inactive
O=C(Nc1ccc([N+](=O)[O-])cc1Cl)c1cc(Cl)ccc1O | inactive
CN(C)[C@@H]1C(=O)C(C(N)=O)=C(O)[C@@]2(O)C(=O)C3=C(O)c4c(O)ccc(Cl)c4[C@@H](O)[C@H]3C[C@@H]12 | inactive
N[C@@H](Cc1c[nH]c2ccc(O)cc12)C(=O)O | inactive
O=c1cc(-c2ccccc2)oc2c(O)c(O)ccc12 | inactive
CSc1nc(N)c2ncn([C@@H]3O[C@H](COP(=O)(O)OP(=O)(O)OP(=O)(O)O)[C@@H](O)[C@H]3O)c2n1 | inactive
O=c1oc(Cl)c(Cl)c2ccccc12 | inactive
